{
  "source": "PubChem BioAssay",
  "note": "Calls of active or inactive are those of the source.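 Rule for the calls, unless noted: active = compound raising the membrane signal above positive-control mean plus 3 SD in both repeats, and a primary screen hit; inactive = the rest.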",
  "data": [
    {"biological_target": "Short transient receptor potential channel 6 (Mus musculus) (UniProt Q61143)", "sequence (Q61143 whole entry, looked up)": "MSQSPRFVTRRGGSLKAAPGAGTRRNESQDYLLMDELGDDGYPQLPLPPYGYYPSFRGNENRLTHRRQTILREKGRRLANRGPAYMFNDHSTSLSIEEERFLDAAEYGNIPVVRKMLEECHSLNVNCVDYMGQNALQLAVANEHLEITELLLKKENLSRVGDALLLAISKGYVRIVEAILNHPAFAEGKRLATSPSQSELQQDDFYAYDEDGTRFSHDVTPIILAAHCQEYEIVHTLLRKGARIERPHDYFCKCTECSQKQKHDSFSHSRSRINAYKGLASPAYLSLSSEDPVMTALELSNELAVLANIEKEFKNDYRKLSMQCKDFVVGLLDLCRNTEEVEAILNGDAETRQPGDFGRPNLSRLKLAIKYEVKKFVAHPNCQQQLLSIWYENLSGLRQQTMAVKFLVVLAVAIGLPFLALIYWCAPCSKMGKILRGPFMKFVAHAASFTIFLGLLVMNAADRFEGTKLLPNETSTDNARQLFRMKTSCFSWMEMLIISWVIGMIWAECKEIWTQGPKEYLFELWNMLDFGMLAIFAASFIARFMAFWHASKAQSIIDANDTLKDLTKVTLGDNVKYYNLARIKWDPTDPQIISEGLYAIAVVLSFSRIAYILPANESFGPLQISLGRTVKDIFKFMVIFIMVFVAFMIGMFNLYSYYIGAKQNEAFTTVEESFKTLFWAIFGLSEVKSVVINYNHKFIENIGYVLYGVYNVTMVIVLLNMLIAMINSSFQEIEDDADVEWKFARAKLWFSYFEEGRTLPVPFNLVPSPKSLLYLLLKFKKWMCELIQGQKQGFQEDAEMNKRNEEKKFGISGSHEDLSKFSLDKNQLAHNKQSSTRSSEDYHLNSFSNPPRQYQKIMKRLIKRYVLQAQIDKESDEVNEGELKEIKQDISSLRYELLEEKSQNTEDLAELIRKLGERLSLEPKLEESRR", "experiment": "activation of mouse TRPC6 channel, confirmation, selectivity assay for TRPC4 activator project, cell-based, HEK293, membrane potential dye, duplicate (AID 434950;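 active = membrane potential signal rise above negative control mean plus 3 SD in both duplicates, also active in the earlier TRPC4 screen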)", "details": "HEK293 TRPC6, membrane potential fluorescence, at 10 µM", "values": [
      {"compound": "CN(C)CCCN(Cc1cc2cc3c(cc2[nH]c1=O)OCO3)C(=S)NCc1ccco1", "outcome": "inactive"},
      {"compound": "Cc1cc(OCC(=O)Nc2ccc(N3CCN(C)CC3)cc2)ccc1Cl", "outcome": "inactive"},
      {"compound": "O=C(Nc1ccccc1Oc1cccnc1)C1CCCN(Cc2ccc(F)cc2)C1", "note": "(stereo not given)", "outcome": "inactive"},
      {"compound": "Cc1ncsc1CCOC(=O)c1cccc([N+](=O)[O-])c1", "outcome": "inactive"},
      {"compound": "N#C/C(=N\\Nc1cccc([N+](=O)[O-])c1)C(=O)c1ccc(Br)cc1", "outcome": "inactive"},
      {"compound": "CC(NC(=O)c1ccco1)C(c1cccs1)N1CCN(c2ccccc2)CC1", "note": "(stereo not given)", "outcome": "inactive"},
      {"compound": "O=C(Cc1ccccc1[N+](=O)[O-])OCc1cccc([N+](=O)[O-])c1", "outcome": "inactive"},
      {"compound": "CCOc1cc(CNCCCN2CCOCC2)cc(Br)c1OCc1ccccc1Cl", "outcome": "inactive"},
      {"compound": "O=C(NCCN1CCOCC1)c1cc2sccc2n1Cc1ccc(F)cc1", "outcome": "inactive"},
      {"compound": "Cn1c(-c2ccc(F)cc2)cnc1NCc1ccc(F)cc1F", "outcome": "inactive"},
      {"compound": "Cc1[nH]c2ccc(C(=O)OC(C)C(=O)N(C)c3ccccc3)cc2c1C", "note": "(stereo not given)", "outcome": "inactive"},
      {"compound": "COc1cc(/C=C2\\SC(=O)N(c3ccccc3Cl)C2=O)cc([N+](=O)[O-])c1O", "outcome": "inactive"},
      {"compound": "Cc1ccc2nc(C)cc(Nc3ccc4c(c3)OCCO4)c2c1", "outcome": "inactive"},
      {"compound": "CC1CCN(CCCOc2ccc(OCc3ccccc3)cc2)CC1", "outcome": "inactive"},
      {"compound": "COCCn1c(SCC(=O)c2ccccc2)nc2ccccc2c1=O", "outcome": "inactive"},
      {"compound": "O=C(c1ccco1)N1CCN(C/C=C/c2ccccc2)CC1", "outcome": "inactive"},
      {"compound": "Nc1cc(N2CCCCC2)c([N+](=O)[O-])cc1Cl", "outcome": "inactive"},
      {"compound": "Cc1cc(Cl)c2oc(C(=O)N(C)Cc3nccn3C)c(C)c2c1", "outcome": "inactive"},
      {"compound": "COc1ccccc1C(=O)Nc1ccc2c(c1)CCCN2C(=O)c1cccs1", "outcome": "inactive"},
      {"compound": "COCCNc1c2c(nc3ccccc13)CCC2", "outcome": "inactive"},
      {"compound": "Cc1onc(-c2c(F)cccc2Cl)c1C(=O)N(C)CC(=O)Nc1cccc(F)c1", "outcome": "inactive"},
      {"compound": "Cc1cc(C)c(S(=O)(=O)c2ccccc2C)c(OCC(C)(C)C)n1", "outcome": "inactive"},
      {"compound": "CCCn1c(=O)c2ccccc2n2c(SCCOc3ccccc3)nnc12", "outcome": "inactive"},
      {"compound": "CCOc1ccccc1N(C(=O)c1snc(C(N)=O)c1N)C(C(=O)NCc1ccccc1)c1ccc(O)cc1", "note": "(stereo not given)", "outcome": "inactive"},
      {"compound": "Cc1oc(-c2ccoc2)nc1CN(Cc1ccccc1)CC1CC1", "outcome": "inactive"},
      {"compound": "CCCN1CN(Cc2ccco2)c2nc3ccccc3n2C1", "outcome": "inactive"},
      {"compound": "O=C(O)c1ccc(CSc2nc(-c3ccc(Cl)cc3)cc(C(F)(F)F)n2)cc1", "outcome": "inactive"},
      {"compound": "CCCCc1nc2ccccc2c(N)c1CCC", "note": "(tested in a mixture with another compound)", "outcome": "inactive"},
      {"compound": "CCOC(=O)c1c(NC(=O)/C=C/C(=O)O)sc(C)c1-c1ccc(C(C)(C)C)cc1", "outcome": "inactive"},
      {"compound": "C=C(C)Cn1c(SCC)nc2ccccc2c1=O", "outcome": "inactive"},
      {"compound": "O=C(Nc1ccccc1N1CCN(C(=O)c2ccc(Cl)cc2)CC1)c1cccc([N+](=O)[O-])c1", "outcome": "inactive"},
      {"compound": "CCOC(=O)C1(CCc2ccccc2)CCN(Cc2ccccn2)CC1", "outcome": "inactive"},
      {"compound": "c1csc(CNc2nc(-c3cccs3)nc3ccccc23)c1", "outcome": "inactive"},
      {"compound": "O=C(c1cccc(C(=O)N2CCN(c3ccccc3)CC2)c1)N1CCN(c2ccccc2)CC1", "outcome": "inactive"},
      {"compound": "CCCCN(CCCC)/C(N)=N/c1nc(C)cc(C)n1", "outcome": "inactive"},
      {"compound": "O=C(C1CCN(CC2CC=CCC2)CC1)N(CCc1ccccc1)Cc1ccccc1", "note": "(stereo not given)", "outcome": "inactive"},
      {"compound": "CCOC(=O)c1c(NC(=O)C2CC(Cl)=CCC2C(=O)O)sc2c1CCCCC2", "note": "(stereo not given)", "outcome": "inactive"},
      {"compound": "COc1ccc(C)cc1N(C(=O)c1snc(C(N)=O)c1N)C(C(=O)NC1CCCCC1)c1ccc(C)o1", "note": "(stereo not given)", "outcome": "inactive"},
      {"compound": "CCOC(=O)c1c(N)sc(C(O)(C(F)(F)F)C(F)(F)F)c1-c1ccccc1", "outcome": "inactive"},
      {"compound": "CNc1nc(NCc2ccccc2)c2ccccc2n1", "outcome": "inactive"}
    ]},
    {"biological_target": "Short transient receptor potential channel 6 (Mus musculus) (UniProt Q61143)", "experiment": "TRPC6 potentiation by TRPC4 potentiator hits, confirmation, selectivity assay for TRPC4 potentiator project, HEK293 cells, membrane potential dye, duplicate (AID 434952)", "details": "HEK293 TRPC6, membrane potential dye fluorescence, at 10 µM, maximal acetylcholine added after compound", "values": [
      {"compound": "CN(C)CCCN(Cc1cc2cc3c(cc2[nH]c1=O)OCO3)C(=S)NCc1ccco1", "outcome": "inactive"},
      {"compound": "Cc1cc(OCC(=O)Nc2ccc(N3CCN(C)CC3)cc2)ccc1Cl", "outcome": "inactive"},
      {"compound": "O=C(Nc1ccccc1Oc1cccnc1)C1CCCN(Cc2ccc(F)cc2)C1", "note": "(stereo not given)", "outcome": "inactive"},
      {"compound": "Cc1ncsc1CCOC(=O)c1cccc([N+](=O)[O-])c1", "outcome": "inactive"},
      {"compound": "N#C/C(=N\\Nc1cccc([N+](=O)[O-])c1)C(=O)c1ccc(Br)cc1", "outcome": "inactive"},
      {"compound": "CC(NC(=O)c1ccco1)C(c1cccs1)N1CCN(c2ccccc2)CC1", "note": "(stereo not given)", "outcome": "inactive"},
      {"compound": "O=C(Cc1ccccc1[N+](=O)[O-])OCc1cccc([N+](=O)[O-])c1", "outcome": "inactive"},
      {"compound": "CCOc1cc(CNCCCN2CCOCC2)cc(Br)c1OCc1ccccc1Cl", "outcome": "inactive"},
      {"compound": "O=C(NCCN1CCOCC1)c1cc2sccc2n1Cc1ccc(F)cc1", "outcome": "inactive"},
      {"compound": "Cn1c(-c2ccc(F)cc2)cnc1NCc1ccc(F)cc1F", "outcome": "inactive"},
      {"compound": "Cc1[nH]c2ccc(C(=O)OC(C)C(=O)N(C)c3ccccc3)cc2c1C", "note": "(stereo not given)", "outcome": "inactive"},
      {"compound": "COc1cc(/C=C2\\SC(=O)N(c3ccccc3Cl)C2=O)cc([N+](=O)[O-])c1O", "outcome": "inactive"},
      {"compound": "Cc1ccc2nc(C)cc(Nc3ccc4c(c3)OCCO4)c2c1", "outcome": "inactive"},
      {"compound": "CC1CCN(CCCOc2ccc(OCc3ccccc3)cc2)CC1", "outcome": "inactive"},
      {"compound": "COCCn1c(SCC(=O)c2ccccc2)nc2ccccc2c1=O", "outcome": "inactive"},
      {"compound": "O=C(c1ccco1)N1CCN(C/C=C/c2ccccc2)CC1", "outcome": "inactive"},
      {"compound": "Nc1cc(N2CCCCC2)c([N+](=O)[O-])cc1Cl", "outcome": "inactive"},
      {"compound": "Cc1cc(Cl)c2oc(C(=O)N(C)Cc3nccn3C)c(C)c2c1", "outcome": "inactive"},
      {"compound": "COc1ccccc1C(=O)Nc1ccc2c(c1)CCCN2C(=O)c1cccs1", "outcome": "inactive"},
      {"compound": "COCCNc1c2c(nc3ccccc13)CCC2", "outcome": "inactive"},
      {"compound": "Cc1onc(-c2c(F)cccc2Cl)c1C(=O)N(C)CC(=O)Nc1cccc(F)c1", "outcome": "inactive"},
      {"compound": "Cc1cc(C)c(S(=O)(=O)c2ccccc2C)c(OCC(C)(C)C)n1", "outcome": "inactive"},
      {"compound": "CCCn1c(=O)c2ccccc2n2c(SCCOc3ccccc3)nnc12", "outcome": "inactive"},
      {"compound": "CCOc1ccccc1N(C(=O)c1snc(C(N)=O)c1N)C(C(=O)NCc1ccccc1)c1ccc(O)cc1", "note": "(stereo not given)", "outcome": "inactive"},
      {"compound": "Cc1oc(-c2ccoc2)nc1CN(Cc1ccccc1)CC1CC1", "outcome": "inactive"},
      {"compound": "CCCN1CN(Cc2ccco2)c2nc3ccccc3n2C1", "outcome": "inactive"},
      {"compound": "O=C(O)c1ccc(CSc2nc(-c3ccc(Cl)cc3)cc(C(F)(F)F)n2)cc1", "outcome": "inactive"},
      {"compound": "CCCCc1nc2ccccc2c(N)c1CCC", "note": "(tested in a mixture with another compound)", "outcome": "inactive"},
      {"compound": "CCOC(=O)c1c(NC(=O)/C=C/C(=O)O)sc(C)c1-c1ccc(C(C)(C)C)cc1", "outcome": "inactive"},
      {"compound": "C=C(C)Cn1c(SCC)nc2ccccc2c1=O", "outcome": "inactive"},
      {"compound": "O=C(Nc1ccccc1N1CCN(C(=O)c2ccc(Cl)cc2)CC1)c1cccc([N+](=O)[O-])c1", "outcome": "inactive"},
      {"compound": "CCOC(=O)C1(CCc2ccccc2)CCN(Cc2ccccn2)CC1", "outcome": "inactive"},
      {"compound": "c1csc(CNc2nc(-c3cccs3)nc3ccccc23)c1", "outcome": "inactive"},
      {"compound": "O=C(c1cccc(C(=O)N2CCN(c3ccccc3)CC2)c1)N1CCN(c2ccccc2)CC1", "outcome": "inactive"},
      {"compound": "CCCCN(CCCC)/C(N)=N/c1nc(C)cc(C)n1", "outcome": "inactive"},
      {"compound": "O=C(C1CCN(CC2CC=CCC2)CC1)N(CCc1ccccc1)Cc1ccccc1", "note": "(stereo not given)", "outcome": "inactive"},
      {"compound": "CCOC(=O)c1c(NC(=O)C2CC(Cl)=CCC2C(=O)O)sc2c1CCCCC2", "note": "(stereo not given)", "outcome": "inactive"},
      {"compound": "COc1ccc(C)cc1N(C(=O)c1snc(C(N)=O)c1N)C(C(=O)NC1CCCCC1)c1ccc(C)o1", "note": "(stereo not given)", "outcome": "inactive"},
      {"compound": "CCOC(=O)c1c(N)sc(C(O)(C(F)(F)F)C(F)(F)F)c1-c1ccccc1", "outcome": "inactive"},
      {"compound": "CNc1nc(NCc2ccccc2)c2ccccc2n1", "outcome": "inactive"}
    ]}
  ]
}
